Among all 320,000 compounds or so, about 2,100 (0.66%) were called active. About 53% were inconclusive and are not listed. The sample holds actives, similar compounds and a random draw of the others, so the mix is not that of the screen. The call rests on the fitted dose curve; in most records, active means well fitted inhibition curve with a large enough effect in the signal ratio, with a control signal flat (not every such curve was filed as active); inconclusive means small, poorly fitted or top-dose-only effect, or effect the other way, or a change in a side signal; inactive means flat fitted curve, though single readings scatter; the % refers to the signal ratio.
Potency means the concentration at half of the fitted maximal effect.

The nature of the assay: qHTS Assay for Lipid Storage Modulators in Drosophila S3 Cells.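 On cell number change: cells counted by Cell Tracker Red CMTPX staining in the red channel.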 On lipid storage change, negative = inhibition: on the % scale 0 is the no-effect control and ±100 the full control effect. Particulars: BODIPY lipid droplet fluorescence, 18-24 h, cells fed with added oleic acid; cell number change: measured here: cell count max response; series mostly up to 46.1 µM; lipid storage change, negative = inhibition: at the top concentration. The method, boiled down:
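Drosophila S3 cells loaded with oleic acid (400 uM, as added) and compounds at several concentrations; lipid droplets imaged by 488-nm laser-scanning cytometry, 500–530 nm intensity and object ratio to cell channel. Percent activity normalized to 20 uM Triacsin C.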
On the technique in general: qHTS replaces the single test concentration by a dilution series.
For `COc1cc(/C=C/C(=O)OCC(=O)N2CCC(C)CC2)ccc1O`, the “lipid storage change, negative = inhibition” value was 20% (inactive) and the cell number change was 24.6%.

As for `COc1ccc(CNC(=O)CN(Cc2ccc(Cl)cc2)S(C)(=O)=O)cc1`, the “lipid storage change, negative = inhibition” value was 6.59% (inactive) and the cell number change stood at 15.2%.

Turning to `COc1cc(OC)c(C(=O)OCC(=O)NCCC2=CCCCC2)cc1OC`, the outcome was inactive and the cell number change is -12.4%.

Consider `O=C(CSc1ccc(-c2ccccn2)nn1)N1CCCC1`, for which the “lipid storage change, negative = inhibition” value was 5.39% (inactive) and the cell number change was determined as 4.79%.

In the case of `COC(=O)[C@@H](NC(=O)Nc1cccc(OC)c1)C(C)C`, the “lipid storage change, negative = inhibition” value is -16.2% (inactive) and the cell number change is -18%.

As to `N#C/C(=C(/O)c1ccc([N+](=O)[O-])o1)c1nc2ccccc2[nH]1`, the “lipid storage change, negative = inhibition” value is -16.9% (inactive) and the cell number change is -1.26%.

As to `COc1ccc(C(CC(=O)O)NS(=O)(=O)c2ccc(C)cc2)cc1` (configuration not stated), the Potency is 2.91 µM (active) and the cell number change was 9.41%.

In the case of `Cc1ccc(NC(=O)c2c(C)nn(-c3ccccc3)c2Cl)c(C)c1`, the outcome was inactive and the cell number change came to -13.2%.

For the compound `O=C(Cn1cnc2c(cnn2-c2ccccc2)c1=O)Nc1ccc(S(=O)(=O)N2CCOCC2)cc1`, the “lipid storage change, negative = inhibition” value is 0.0141% (inactive) and the cell number change is -0.435%.

Turning to `COc1ccccc1Cn1c(C(C)C)nc2ccccc21`, the “lipid storage change, negative = inhibition” value is 0.143% (inactive) and the cell number change is 8.07%.

`CC(=O)N1CCN(c2ccc(NC(=O)c3ccc(N4CCCC4)c([N+](=O)[O-])c3)cc2Cl)CC1`: the outcome was inactive.

In the case of `CC(=O)N(Cc1cccnc1)Cc1cc2ccc(C)cc2[nH]c1=O`, the “lipid storage change, negative = inhibition” value is 15.6% (inactive) and the cell number change was found to be -7.01%.

Regarding `Cc1ccc(S(=O)(=O)N2CCC(C(=O)OCC(=O)N3CC(=O)Nc4ccccc43)CC2)cc1`, the “lipid storage change, negative = inhibition” value is -0.226% (inactive) and the cell number change turned out to be 8.87%.

On to `CCOC(=O)c1sc(NC(=O)c2cccs2)nc1C`, for which the “lipid storage change, negative = inhibition” value is -6.52% (inactive) and the cell number change came to 7.32%.

With `CC(C)=CCN1CCN(Cc2cnc(N3CCOCC3)s2)CC1CCO` (configuration not stated), the Potency is 13 µM (active) and the cell number change was -26.5%.

Turning to `COc1ccccc1NNC(=O)c1cc(C(C)(C)C)nn1Cc1ccccc1`, the “lipid storage change, negative = inhibition” value was 3.58% (inactive) and the cell number change is 13.3%.

Turning to `COc1ccc(S(=O)(=O)N2CCC(C(=O)NCC3CCCO3)CC2)cc1` (configuration not stated), the outcome was inactive.

Regarding `CC(=O)OCC(OC(C)=O)C(OC(C)=O)C(OC(C)=O)C(=O)Nc1ccccc1` (configuration not stated), the “lipid storage change, negative = inhibition” value was -3.16% (inactive) and the cell number change was 13.3%.

`CC(C)C[C@H](NC(=O)NCc1ccc(Cl)cc1)C(=O)O`: the Potency is 6.51 µM (active) and the cell number change is -1.47%.

For the compound `NS(=O)(=O)c1cccc(NS(=O)(=O)c2ccc3ccccc3c2)c1`, the result was inactive and the cell number change was -9.72%.

For `CC(OC(=O)c1nc(Cl)ccc1Cl)C(=O)Nc1ccccc1F` (configuration not stated), the “lipid storage change, negative = inhibition” value is 6.47% (inactive) and the cell number change is -13.3%.

As for `Cc1nc2sc(C(=O)OCC(=O)N3c4ccccc4CC3C)c(C)c2c(=O)[nH]1` (configuration not stated), the “lipid storage change, negative = inhibition” value is 3.61% (inactive) and the cell number change was determined as 19.4%.

With `CN1CCN(C(=O)/C=C/c2ccc([N+](=O)[O-])cc2)CC1`, the “lipid storage change, negative = inhibition” value is -0.257% (inactive) and the cell number change was -5.05%.

With `COCCn1c(SCC(=O)Nc2ccc3c(c2)OCCO3)nnc1C(C)C`, the “lipid storage change, negative = inhibition” value is 14% (inactive) and the cell number change was 15.8%.

In the case of `CCOc1ccc(N(CC(=O)NCCSCc2ccc(Cl)cc2)S(C)(=O)=O)cc1`, the Potency is 9.2 µM (active) and the cell number change was determined as -19.8%.

As for `CCOC(=O)N1CCN(CC(O)COc2ccc3c(c2)CCC3)CC1` (configuration not stated), the “lipid storage change, negative = inhibition” value was 12.3% (inactive) and the cell number change is -3.83%.

As for `O=C(NCCCN1CCCCC1)C1CCN(c2ncnc3c2nc2n3CCCCC2)CC1`, the “lipid storage change, negative = inhibition” value was 5.21% (inactive) and the cell number change came to 15.5%.

As for `COc1ccccc1CNCC(c1ccccc1)c1ccccc1`, the Potency is 1.46 µM (active) and the cell number change turned out to be -20%.

Regarding `O=c1[nH]cnc2scc(-c3ccccc3)c12`, the “lipid storage change, negative = inhibition” value was 2.34% (inactive) and the cell number change was -0.547%.

Take `O=C(N/N=C/c1ccco1)C12CC3CC(CC(C3)C1)C2`: the “lipid storage change, negative = inhibition” value is -8.38% (inactive) and the cell number change amounted to -15.4%.

On to `O=C(NCCS(=O)(=O)N1CCN(c2ccccc2)CC1)c1ccc(Br)o1`, for which the lipid storage change, negative = inhibition is 10.4% [at 0.0737 µM] (inactive).

With `COCCSc1nnc(NC(=O)COC)s1`, the Potency is 25.9 µM (active) and the cell number change was -16.2%.

For `O=C(Oc1ccc(N(C(=O)c2ccncc2)S(=O)(=O)c2ccc(F)cc2)cc1)c1ccncc1`, the “lipid storage change, negative = inhibition” value was 7.39% (inactive).

For `C=CCNc1nc(C(=O)OCC(=O)c2ccccc2)cs1`, the result was inactive and the cell number change was 16.2%.

Turning to `O=C(CCNC(=O)c1ccccc1Cl)Nc1nc2ccccc2s1`, the “lipid storage change, negative = inhibition” value was 6.98% (inactive) and the cell number change was 9.97%.

Turning to `Cc1ccccc1C(=O)c1cccn1CC(=O)NCC(C)c1ccccc1` (configuration not stated), the compound was called inactive and the cell number change is -7.34%.

As for `Cc1ccccc1C(=O)Nc1ccnn1C1CCN(Cc2c(C)n(C)c3ccccc23)CC1`, the “lipid storage change, negative = inhibition” value is -18.4% (inactive) and the cell number change was 1.16%.

`COc1ccc(S(=O)(=O)N(C)CC(=O)N2CCCC2)cc1`: the “lipid storage change, negative = inhibition” value was -3.08% (inactive) and the cell number change is -6.74%.

For `CS(=O)(=O)N(CC(=O)NCC1CCCO1)c1ccc(Cl)c(Cl)c1` (configuration not stated), the “lipid storage change, negative = inhibition” value was -6.64% (inactive) and the cell number change is -7.69%.

Turning to `CN1CCN(S(=O)(=O)c2csc(C(N)=O)c2)CC1`, the result was inactive.

Take `Cc1ccc(S(=O)(=O)Cc2nnnn2-c2ccccc2)cc1`: the “lipid storage change, negative = inhibition” value was -12% (inactive) and the cell number change was found to be -3.66%.

As to `O=C(COC(=O)c1nc(Cl)ccc1Cl)NC1CCCCCC1`, the result was inactive.

For `CC1(C)OC(=O)CC1C(=O)NCc1ccccc1` (configuration not stated), the Potency is 1.84 µM (active) and the cell number change was 7.5%.

Consider `CC1(C)CC(CC(=O)O)CC(C)(C)N1`, for which the “lipid storage change, negative = inhibition” value was -1.16% (inactive) and the cell number change was 0.961%.

In the case of `S=c1[nH]nc(-c2cccnc2)n1/N=C/c1ccco1`, the “lipid storage change, negative = inhibition” value is -15.6% (inactive) and the cell number change is 1.79%.

As for `C=CCn1c(SCc2nc3sc(C(=O)O)c(C)c3c(=O)[nH]2)nnc1-c1ccccc1`, the “lipid storage change, negative = inhibition” value is 3.05% (inactive) and the cell number change is -15.1%.

For `COc1cccc(NC(=O)C2C3C=CC4(O3)C2C(=O)N(CCN2CCCCC2)C4C(=O)NC2CCCCC2C)c1` (configuration not stated), the Potency is 5.8 µM (active) and the cell number change was 14.4%.

For `C=CCn1c(=N)n(CC(=O)OCC)c2ccccc21`, the “lipid storage change, negative = inhibition” value is -3.21% (inactive) and the cell number change was 2.48%.

With `Cc1sc(NC(=O)c2ccco2)c(C(c2cccnc2)N2CCN(CCO)CC2)c1C` (configuration not stated), the “lipid storage change, negative = inhibition” value was -3.36% (inactive) and the cell number change was -13.8%.

Source of the values: PubChem BioAssay AID2685 (National Center for Advancing Translational Sciences (NCATS), 2010).
